Several values for one entry are separate records, joined by “and”; a condition that tells them apart may be missing. Equal values may be shown once. Values without a mark were called inactive. Results filed as inconclusive are left out. Where a call stands in place of a potency, no number is given. Activity calls are given as the source filed them. Unless noted, the call rests on the fitted dose curve; in most records, active means well fitted curve in the direction sought with a large enough effect in the repeat runs; inconclusive means weak or mixed curves; inactive means no such curve, though single readings can be large; an effect the other way counts as inactive or inconclusive.
Legend:
[1] = qHTS assay for small molecule agonists of the p53 signaling pathway (AID 651631; calls by dose curve; further: nearly all actives have a fitted effect of over 15% in size; further: potency means the concentration at half of the fitted maximal effect)
In short: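 HCT-116 cells carrying a beta-lactamase reporter under p53 response elements were dosed with compound for 16 h at 37 °C. LiveBLAzer B/G FRET substrate was then added for 2 h at room temperature, and fluorescence intensity was read to detect pathway agonism.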

[2] = qHTS assay for small molecules that induce genotoxicity in human embryonic kidney cells expressing luciferase-tagged ATAD5 (AID 651632); further: nearly all actives have a fitted effect of over 15% in size
In short: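 Cells were seeded at 2,000 per well, dosed with compound, and incubated 16 hr at 37C in 5% CO2. Luciferase activity was then quantified after a 30 min room-temperature incubation with Amplite.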

[3] = qHTS assay for small molecule agonists of the p53 signaling pathway - cell viability (AID 651633; calls by dose curve; further: nearly all actives have a fitted effect of over 30% in size; further: potency means the concentration at half of the fitted maximal effect)
In short: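 p53RE-bla cells were treated with compound for 16 hours at 37 C. Cytotoxicity was then measured as CellTiter-Glo luminescence after 30 min at room temperature.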

[4] = qHTS assay for small molecule disruptors of the mitochondrial membrane potential - cell viability (AID 720634; calls by dose curve; further: nearly all actives have a fitted effect of over 20% in size; further: potency means the concentration at half of the fitted maximal effect)
In short: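 Cytotoxicity was measured by ATP quantitation in HepG2 wells that had first been treated with compound for 1 hr and stained with m-MPI dye; CellTiter-Glo incubation was 30 min at room temperature.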

[5] = qHTS assay to test for compound auto fluorescence at 590 nm (red) in HepG2 cells (AID 720674)
In short: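 Fluorescence at 590 nm emission following 540 nm excitation was recorded from HepG2 wells one hour after compound transfer, with DMSO-only wells as vehicle and Rose Bengal sodium equivalency as the scale.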

[6] = qHTS assay to test for compound auto fluorescence at 535 nm (green) in HepG2 cells (AID 720675)
[7] = qHTS assay to test for compound auto fluorescence at 460 nm (blue) in HEK293 cells (AID 720678)
In short: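 Blue read-out at excitation 405 nm and emission 460 nm follows overnight compound exposure of HEK293 cells at 37C in 5% CO2. Activity is given as auto fluorescence equivalency to triamterene.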

[8] = qHTS assay to test for compound auto fluorescence at 590 nm (red) in HEK293 cells (AID 720679)
In short: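 Red channel, Ex/Em 540/590nm; signal expressed as equivalency to Rose Bengal sodium. HEK293, 2,000 cells/well, 10% dialyzed FBS; 23 nL compound pinned after 4-5 hr attachment; overnight 37C/5% CO2 before reading.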

[9] = qHTS assay to test for compound auto fluorescence at 535 nm (green) in HEK293 cells (AID 720680)
[10] = qHTS assay to test for compound auto fluorescence at 460 nm (blue) in HEK293 cell free culture (AID 720681)
In short: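 Compounds were added to cell-free DMEM with 10% FBS and fluorescence read directly. The blue channel used 405 nm excitation and 460 nm emission, with triamterene as the reference fluorophore.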

[11] = qHTS assay to test for compound auto fluorescence at 535 nm (green) in HEK293 cell free culture (AID 720682)
In short: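 Green-label autofluorescence (485 nm excitation, 535 nm emission) measured on compound added to cell-free culture medium (DMEM, 10% FBS). Output is expressed relative to fluorescein.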

[12] = qHTS assay to test for compound auto fluorescence at 590 nm (red) in HEK293 cell free culture (AID 720683)
In short: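 Cell-free wells of DMEM with 10% FBS received compound, and intrinsic fluorescence was read at excitation/emission 540/590 nm. Values expressed as equivalence to Rose Bengal sodium.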

[13] = qHTS assay to test for compound auto fluorescence at 590 nm (red) in HepG2 cell free culture (AID 720684)
In short: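 Rose Bengal sodium served as the reference for red signal. Test compounds were dispensed into serum-containing MEM (10% FBS) without cells, and plates were read at 540/590 nm.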

[14] = qHTS assay to test for compound auto fluorescence at 460 nm (blue) in HepG2 cell free culture (AID 720685)
In short: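 Cell-free plates of MEM plus 10% FBS received 23 nL compound or DMSO vehicle; blue-channel (405/460 nm) intensity scored against triamterene as reference fluorophore.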

[15] = qHTS assay to test for compound auto fluorescence at 535 nm (green) in HepG2 cell free culture (AID 720686)
[16] = qHTS assay to test for compound auto fluorescence at 460 nm (blue) in HepG2 cells (AID 720687)
In short: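 HepG2 cells in MEM with 10% FBS, attached overnight at 37 C, were exposed to compound or DMSO for 1 hr at 37 C, 5% CO2. Blue fluorescence was read at 405/460 nm, with triamterene as reference fluorophore.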

[17] = target: Glucocorticoid receptor (Homo sapiens) (UniProt P04150); assay: qHTS assay to identify small molecule agonists of the glucocorticoid receptor (GR) signaling pathway (AID 720691; active means well fitted activation curve with a large enough effect in the signal ratio in the repeat runs, not every such curve was filed as active; the % refers to the signal ratio)
Sequence of Glucocorticoid receptor (Homo sapiens) (P04150 whole entry, looked up): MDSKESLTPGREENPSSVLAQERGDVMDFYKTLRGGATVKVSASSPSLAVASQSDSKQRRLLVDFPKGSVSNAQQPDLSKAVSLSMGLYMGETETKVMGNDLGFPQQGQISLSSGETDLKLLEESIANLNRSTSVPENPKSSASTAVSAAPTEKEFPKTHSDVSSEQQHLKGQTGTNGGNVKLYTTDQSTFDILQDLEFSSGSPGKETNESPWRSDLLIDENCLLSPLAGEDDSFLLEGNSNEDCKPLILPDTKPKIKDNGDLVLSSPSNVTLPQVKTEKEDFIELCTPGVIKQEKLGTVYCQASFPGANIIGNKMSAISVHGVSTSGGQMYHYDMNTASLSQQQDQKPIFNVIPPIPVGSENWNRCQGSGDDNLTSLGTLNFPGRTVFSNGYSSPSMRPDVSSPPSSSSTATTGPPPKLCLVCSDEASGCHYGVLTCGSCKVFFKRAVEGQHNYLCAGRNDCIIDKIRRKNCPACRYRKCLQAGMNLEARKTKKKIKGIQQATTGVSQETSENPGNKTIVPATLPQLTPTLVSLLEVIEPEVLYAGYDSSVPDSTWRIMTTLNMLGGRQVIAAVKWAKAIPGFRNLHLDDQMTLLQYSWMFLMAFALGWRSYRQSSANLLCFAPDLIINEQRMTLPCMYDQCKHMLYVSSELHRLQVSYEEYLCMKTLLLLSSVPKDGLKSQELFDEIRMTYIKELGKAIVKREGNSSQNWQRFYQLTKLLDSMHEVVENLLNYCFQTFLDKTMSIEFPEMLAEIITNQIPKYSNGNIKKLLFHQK
In short: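 Steps: seed GR-bla HeLa cells, incubate 4 h at 37 C/5% CO2; pin-transfer DMSO-dissolved compounds; incubate 18 h at 37 C; add LiveBLAzer B/G FRET substrate; after 2 h at room temperature, measure fluorescence.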

[18] = qHTS assay for small molecules that induce genotoxicity in human embryonic kidney cells expressing luciferase-tagged ATAD5 - cell viability (AID 651634; calls by dose curve; further: nearly all actives have a fitted effect of over 25% in size; further: potency means the concentration at half of the fitted maximal effect)
In short: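 Cells (HEK293T, luciferase-tagged ATAD5) are seeded at 2,000 per well, dosed with compound or DMSO vehicle, and incubated 15.5 hr at 37C and 5% CO2. CellTiter-Fluor is added for 30 min before fluorescence is measured.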

[19] = qHTS assay for small molecule disruptors of the mitochondrial membrane potential (AID 720635); further: potency means the concentration at half of the fitted maximal effect
In short: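 HepG2 cells exposed to compound 1 hr at 37C, then Mito-MPS dye 30 min. Ratio read of aggregate (540/590 nm) versus monomer (490/535 nm) fluorescence.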

[20] = target: Glucocorticoid receptor (Homo sapiens) (UniProt P04150); assay: qHTS assay to identify small molecule antagonists of the glucocorticoid receptor (GR) signaling pathway (AID 720692; active means well fitted inhibition curve with a large enough effect in the signal ratio in the repeat runs, not every such curve was filed as active; the % refers to the signal ratio; further: potency means the concentration at half of the fitted maximal effect)
In short: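 Antagonism was scored as loss of dexamethasone-driven (5 nM final) reporter signal in HeLa cells bearing a glucocorticoid response element–beta-lactamase construct, after 18 h compound exposure at 37 C and 2 h FRET substrate loading.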

NNC(=O)c1ccccc1
Potency [1]: inactive
Potency [2]: inactive
Potency [3]: inactive
Potency [4]: inactive
outcome [5]: inactive
outcome [6]: inactive
Potency [7]: inactive
outcome [8]: inactive
outcome [9]: inactive
Potency [10]: inactive
outcome [11]: inactive
outcome [12]: inactive
outcome [13]: inactive
Potency [14]: inactive
outcome [15]: inactive
Potency [16]: inactive
Potency [17]: inactive

O=c1ssc(Cl)c1Cl
Potency [2]: inactive
Potency [3]: 54.5 µM (active)
Potency [18]: 61.1 µM (active)
Potency [4]: 61.1 µM (active)
Potency [19]: 30.6 µM (active)
outcome [5]: inactive
outcome [6]: inactive
Potency [7]: inactive
outcome [8]: inactive
outcome [9]: inactive
Potency [10]: inactive
outcome [11]: inactive
outcome [12]: inactive
outcome [13]: inactive
Potency [14]: inactive
outcome [15]: inactive
Potency [16]: inactive
Potency [17]: inactive
Potency [20]: 43.6 µM (active)

Cc1cc(C(F)(C(F)(F)F)C(F)(F)F)ccc1NC(=O)c1cccc(I)c1C(=O)NC(C)(C)CS(C)(=O)=O
Potency [2]: inactive
Potency [3]: inactive
Potency [18]: inactive
Potency [4]: inactive
Potency [19]: 17.3 µM (active)
outcome [5]: inactive
outcome [6]: inactive
Potency [7]: inactive
outcome [8]: inactive
outcome [9]: inactive
Potency [10]: inactive
outcome [11]: inactive
outcome [12]: inactive
outcome [13]: inactive
Potency [14]: inactive
outcome [15]: inactive
Potency [16]: inactive
Potency [17]: inactive

O=c1oc2ccccc2c(O)c1Cc1c(O)c2ccccc2oc1=O
Potency [1]: 0.639 µM (active)
Potency [2]: inactive
Potency [3]: 0.507 µM (active)
fluorescence, relative to Rose Bengal [5]: -0.349% [at 18.6 µM]
fluorescence, % of fluorescein control [6]: 0.0236% [at 18.6 µM]
fluorescence, % of triamterene [7]: 0.108% [at 18.6 µM]
fluorescence, % of fluorescent control [8]: -0.0848% [at 18.6 µM]
fluorescence, % of fluorescein [9]: 0.155% [at 18.6 µM]
fluorescence, % of fluorescent control [10]: 0.0571% [at 18.6 µM]
activity change [11]: 0.109% [at 18.6 µM]
fluorescence, % of fluorescent control [12]: 0.108% [at 18.6 µM]
fluorescence, % of Rose Bengal [13]: 0.445% [at 18.6 µM]
fluorescence, % of fluorescent control [14]: -0.0804% [at 18.6 µM]
fluorescence, % of fluorescein control [15]: 0.114% [at 18.6 µM]
fluorescence, % of fluorescent control [16]: 0.0049% [at 18.6 µM]

Oc1ccc(C2(c3ccc(O)cc3)c3ccccc3-c3ccccc32)cc1
Potency [1]: 61.1 µM (active)
Potency [2]: inactive
Potency [3]: 0.172 µM (active)
Potency [19]: 61.1 µM (active)
outcome [5]: inactive
outcome [6]: inactive
Potency [7]: inactive
outcome [9]: inactive
Potency [10]: inactive
outcome [11]: inactive
outcome [13]: inactive
Potency [14]: inactive
outcome [15]: inactive
Potency [16]: inactive

CCN(CC)c1c([N+](=O)[O-])cc(C(F)(F)F)c(N)c1[N+](=O)[O-]
Potency [1]: inactive
Potency [2]: inactive
Potency [3]: inactive
Potency [19]: 24.3 µM (active)
outcome [5]: inactive
outcome [6]: inactive
Potency [7]: inactive
outcome [8]: inactive
outcome [9]: inactive
Potency [10]: inactive
outcome [11]: inactive
outcome [12]: inactive
outcome [13]: inactive
Potency [14]: inactive
outcome [15]: inactive
Potency [16]: inactive

CCC(C)(C)C(=O)OC1=C(c2ccc(Cl)cc2Cl)C(=O)OC12CCCCC2
Potency [1]: 7.7 µM (active)
Potency [3]: 61.1 µM (active)
Potency [19]: 9.69 µM (active)
outcome [5]: inactive
outcome [6]: inactive
Potency [7]: inactive
outcome [9]: inactive
Potency [10]: inactive
outcome [11]: inactive
outcome [13]: inactive
Potency [14]: inactive
outcome [15]: inactive
Potency [16]: inactive
Potency [17]: inactive

Cc1cc(C)cc(OP(=O)(Oc2cc(C)cc(C)c2)Oc2cc(C)cc(C)c2)c1
Potency [1]: inactive
Potency [2]: inactive
Potency [3]: inactive
Potency [19]: 49.3 µM (active)
outcome [5]: inactive
outcome [6]: inactive
Potency [7]: inactive
outcome [9]: inactive
Potency [10]: inactive
outcome [11]: inactive
outcome [13]: inactive
Potency [14]: inactive
outcome [15]: inactive
Potency [16]: inactive
Potency [17]: inactive

CC(C)CCCCCOC(=O)c1ccccc1C(=O)OCCCCCC(C)C
Potency [1]: inactive
Potency [2]: inactive
Potency [3]: inactive
Potency [4]: inactive
outcome [5]: inactive
outcome [6]: inactive
Potency [7]: inactive
outcome [9]: inactive
Potency [10]: inactive
outcome [11]: inactive
outcome [12]: inactive
outcome [13]: inactive
Potency [14]: inactive
outcome [15]: inactive
Potency [16]: inactive
Potency [17]: inactive
Potency [20]: inactive

c1ccc(OCC2CO2)cc1 (stereo unspecified)
Potency [1]: inactive
Potency [3]: inactive
Potency [4]: inactive
outcome [5]: inactive
outcome [6]: inactive
Potency [7]: inactive
outcome [8]: inactive
outcome [9]: inactive
Potency [10]: inactive
outcome [11]: inactive
outcome [12]: inactive
outcome [13]: inactive
Potency [14]: inactive
outcome [15]: inactive
Potency [16]: inactive
Potency [17]: inactive
Potency [20]: inactive

ClC(Cl)=C(c1ccc(Cl)cc1)c1ccc(Cl)cc1
Potency [2]: inactive
Potency [3]: 70.3 µM (active) and 48.6 µM (active)
Potency [18]: inactive
Potency [4]: inactive
Potency [19]: 22.2 µM (active) and 24.3 µM (active)
outcome [5]: inactive
outcome [6]: inactive
Potency [7]: inactive
outcome [8]: inactive
outcome [9]: inactive
Potency [10]: inactive
outcome [11]: inactive
outcome [12]: inactive
outcome [13]: inactive
Potency [14]: inactive
outcome [15]: inactive
Potency [16]: inactive
Potency [17]: inactive
Potency [20]: inactive

O=C(O)c1cc[c]([Hg][Cl])cc1
Potency [1]: 61.1 µM (active)
Potency [4]: inactive
outcome [5]: inactive
outcome [6]: inactive
Potency [7]: inactive
outcome [8]: inactive
outcome [9]: inactive
Potency [10]: inactive
outcome [11]: inactive
outcome [12]: inactive
outcome [13]: inactive
Potency [14]: inactive
outcome [15]: inactive
Potency [16]: inactive
Potency [20]: inactive

CSCCCN=C=S
Potency [1]: 54.5 µM (active)
Potency [18]: 54.5 µM (active)
Potency [4]: inactive
outcome [5]: inactive
outcome [6]: inactive
Potency [7]: inactive
outcome [9]: inactive
Potency [10]: inactive
outcome [11]: inactive
outcome [12]: inactive
outcome [13]: inactive
Potency [14]: inactive
outcome [15]: inactive
Potency [16]: inactive
Potency [17]: inactive

CCOC(=O)CC(=O)CCl
Potency [1]: 68.6 µM (active)
Potency [4]: inactive
outcome [5]: inactive
outcome [6]: inactive
Potency [7]: inactive
outcome [8]: inactive
outcome [9]: inactive
Potency [10]: inactive
outcome [11]: inactive
outcome [12]: inactive
outcome [13]: inactive
Potency [14]: inactive
outcome [15]: inactive
Potency [16]: inactive
Potency [17]: inactive

— PubChem BioAssay (Tox21)
